Measurements reported in PubChem BioAssay (NCI).
About 79,000 compounds went through this panel and 15% of them were active in at least one assay; those are over-represented in the sample as a whole. Unmarked numbers belong to inactive results. The source made the active and inactive calls. Rule as the data show it: active = growth inhibition above about 70%; inactive = the rest.

Key:
[1] = NCI Yeast Anticancer Drug Screen. Data for the rad50 strain (AID 155);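 also: 0% = growth of vehicle-only cultures of the same strain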; conditions: S. cerevisiae rad50 strain growth inhibition, active compounds read high
Outline: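 Inhibition values express reduced yeast growth in compound-treated cultures relative to vehicle-treated controls.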

[2] = NCI Yeast Anticancer Drug Screen. Data for the mec2-1 strain (AID 157); conditions: S. cerevisiae mec2-1 strain, active compounds read high
Outline: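 Using mec2-1 yeast: add compound, measure growth, express inhibition versus vehicle-treated cultures.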

[3] = NCI Yeast Anticancer Drug Screen. Data for the sgs1 mgt1 strain (AID 161);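 also: 0% = growth of cultures given vehicle only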; conditions: S. cerevisiae sgs1 mgt1 strain, active compounds read high
Outline: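 Compounds are added to genetically altered yeast, and growth is compared with cultures given vehicle alone to give percent inhibition.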

[4] = NCI Yeast Anticancer Drug Screen. Data for the cln2 rad14 strain (AID 165);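 also: 0% = growth equal to vehicle treated cultures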; conditions: S. cerevisiae cln2 rad14 strain, active compounds read high
Outline: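 Yeast strain cln2 rad14, bearing defects in cell cycle control and DNA repair, serves as the test system; values reflect growth inhibition compared with vehicle.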

[5] = NCI Yeast Anticancer Drug Screen. Data for the bub3 strain (AID 167); conditions: S. cerevisiae bub3 mutant strain, active compounds read high
Outline: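 Steps: expose the mutant yeast strain to compound; grow alongside vehicle-treated cultures; measure growth; express inhibition against the vehicle cultures.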

[6] = NCI Yeast Anticancer Drug Screen. Data for the mlh1 rad18 strain (AID 175); conditions: S. cerevisiae mlh1 rad18 strain growth inhibition, active compounds read high
Outline: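 Steps: expose repair-defective yeast to compound; measure growth; express inhibition against vehicle-treated controls.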

[7] = at 5.0 µM (retest, dose inferred, filed as 0.5)
[8] = at 50.0 µM (retest, dose inferred, filed as 5.0)

| SMILES | growth inhibition [1, 7] | growth inhibition [1, 8] | growth inhibition ([1]; at 50.0 µM) | growth inhibition [2, 7] | growth inhibition [2, 8] | growth inhibition ([2]; at 50.0 µM) | growth inhibition [3, 7] | growth inhibition [3, 8] | growth inhibition ([3]; at 50.0 µM) | growth inhibition [4, 7] | growth inhibition [4, 8] | growth inhibition ([4]; at 50.0 µM) | growth inhibition [5, 7] | growth inhibition [5, 8] | growth inhibition ([5]; at 50.0 µM) | growth inhibition [6, 7] | growth inhibition [6, 8] | growth inhibition ([6]; at 50.0 µM) |
| --- | --- | --- | --- | --- | --- | --- | --- | --- | --- | --- | --- | --- | --- | --- | --- | --- | --- | --- |
| CN(Cc1cnc2nc(N)nc(N)c2n1)c1ccc(C(=O)NC(CCC(=O)O)C(=O)O)cc1C(F)(F)F (configuration not stated) | -2% | 76% (active) | 72.7% (active) | 61% | 98% (active) | 50% | -12% | 62% | 67.5% | -16% | 5% | 29% | -19% | 65% | 75.5% (active) | 0% | 86% (active) | 56.9% |
| Cc1noc(NS(=O)(=O)c2ccc(N=Nc3cc(N=Nc4ccc(S(=O)(=O)Nc5onc(C)c5C)cc4)c4c(NC(=O)C(Cl)Cl)cccc4c3O)cc2)c1C (tested in a mixture with another compound) | 96% (active) | 61% | 73% (active) | 97% (active) | 57% | 74.5% (active) | 95% (active) | 63% | 75% (active) | 96% (active) | 65% | 63.4% | 95% (active) | 56% | 49.1% | 88% (active) | 43% | 59.2% |
| CN1C(=O)c2cccc3cc([N+](=O)[O-])cc(c23)C1=O | 6% | 80% (active) | 82.7% (active) | -16% | 76% (active) | 29.1% | 6% | 69% | 85.8% (active) | 17% | 80% (active) | 56.6% | 3% | 88% (active) | 64% | 15% | 53% | 56.6% |
| O=S(=O)(Nc1ccccc1)c1ccccc1CC(O)(c1ccccc1)c1ccccc1 | 46% | 90% (active) | 90% (active) | 67% | 94% (active) | 93% (active) | 98% (active) | 94% (active) | 91.2% (active) | 59% | 89% (active) | 90.4% (active) | 40% | 90% (active) | 90.4% (active) | 90% (active) | 90% (active) | 89.2% (active) |
| COC(=O)/C=C(\C)Nc1ccc(Cc2ccc(Cl)cc2)cc1 | 7% | 98% (active) | 98.3% (active) | -3% | 99% (active) | 97.8% (active) | 7% | 99% (active) | 97.2% (active) | 1% | 99% (active) | 97.5% (active) | -3% | 98% (active) | 97.5% (active) | 9% | 99% (active) | 98.2% (active) |
| CCCCCCCC/C(C=O)=C\c1ccccc1 | -3% | -25% | 77.8% (active) | -21% | -2% | 72.8% (active) | -3% | 3% | 78.2% (active) | -1% | 7% | 45% | -11% | -19% | 64.8% | -3% | -13% | 77.9% (active) |
| CN(C)CCC(/C=C/c1ccccc1)=N\Nc1ccc(Cl)cc1 | 27% | 99% (active) | 99.2% (active) | 17% | 99% (active) | 99% (active) | 56% | 100% (active) | 99.1% (active) | 12% | 99% (active) | 99.2% (active) | 46% | 99% (active) | 99.3% (active) | 42% | 99% (active) | 85.3% (active) |
| CCCOC(=O)C1CCCCC1C(=O)OCCC (configuration not stated) | 7% | -17% | 0.8% | -1% | -15% | 18.3% | -2% | 16% | -10.1% | -4% | 14% | 71.2% (active) | 1% | -2% | 5.3% | -7% | -4% | -12.7% |
| O=C1OC(CC(=O)c2ccccc2Cl)C(Cl)=C1Cl (configuration not stated) | 6% | 33% | 38.1% | 7% | 35% | 12.6% | 39% | 52% | 58.9% | 16% | 30% | 46.6% | 1% | 37% | -0.55% | 23% | 62% | 65.7% |
